Drawing on PubChem BioAssay (NCATS), this text covers Potency and outcome for eleven compounds.

Inconclusive results are not listed. Calls of active or inactive are those of the source. Calls follow the shape of the dose curve; as a rule, active = well fitted curve in the direction sought with a large enough effect; inconclusive = small, poorly fitted or top-dose-only effect, or another doubt; inactive = no such curve, though single readings can be large; an effect the other way counts as inactive or inconclusive.

A short description of assay [1]: Quantitative High-Throughput drug screen in 47 multiple myeloma cell lines against the NCATS MIPE library collection: FR4_PLB cell viability assay (AID 1918924; also: nearly all actives have a fitted effect of over 35% in size; also: potency is read from the fitted curve at half-maximal effect). In outline: (§1)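 qHTS of the MIPE 4.0 collection: 500 myeloma cells/well, 48 h drug exposure at 37C in 5% CO2, then CellTiter-Glo for 5 min at room temperature before luminescence reading.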
Assay [2] is described as follows: Quantitative High-Throughput drug screen in 47 multiple myeloma cell lines against the NCATS MIPE library collection: Delta47_JCRB cell viability assay (AID 1918925; also: nearly all actives have a fitted effect of over 45% in size; also: potency is read from the fitted curve at half-maximal effect). A digest of the protocol: as §1
The nature of assay [3]: Quantitative High-Throughput drug screen in 47 multiple myeloma cell lines against the NCATS MIPE library collection: EJM_DSMZ cell viability assay (AID 1918926; also: nearly all actives have a fitted effect of over 30% in size; also: potency is read from the fitted curve at half-maximal effect). A digest of the protocol:
as §1

A short description of assay [4]: Quantitative High-Throughput drug screen in 47 multiple myeloma cell lines against the NCATS MIPE library collection: ARP1_JJKsccF8 cell viability assay (AID 1918928; also: nearly all actives have a fitted effect of over 40% in size; also: potency is read from the fitted curve at half-maximal effect). A digest of the protocol: (§2)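 500 cells/well; MIPE 4.0 library pinned in; 48 h, 37 °C, 5% CO2; CellTiter-Glo ATP luminescence. Controls: DMSO = 100% viability, medium only = 0%.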
Assay [5] can be described thus: Quantitative High-Throughput drug screen in 47 multiple myeloma cell lines against the NCATS MIPE library collection: Karpas620_DSMZ cell viability assay (AID 1918959). Also: nearly all actives have a fitted effect of over 30% in size. Also: potency is read from the fitted curve at half-maximal effect. A digest of the protocol:
as §1

Assay [6] in a line: Quantitative High-Throughput drug screen in 47 multiple myeloma cell lines against the NCATS MIPE library collection: KMM1_JCRB cell viability assay (AID 1918960). Also: nearly all actives have a fitted effect of over 30% in size. Also: potency is read from the fitted curve at half-maximal effect. A digest of the protocol: as §2
Assay [7] in a line: Quantitative High-Throughput drug screen in 47 multiple myeloma cell lines against the NCATS MIPE library collection: JIM3_ECACC cell viability assay (AID 1918963; also: nearly all actives have a fitted effect of over 35% in size; also: potency is read from the fitted curve at half-maximal effect). In outline:
as §1

A short description of assay [8]: Quantitative High-Throughput drug screen in 47 multiple myeloma cell lines against the NCATS MIPE library collection: H1112_PLB cell viability assay (AID 1918967; also: nearly all actives have a fitted effect of over 30% in size; also: potency is read from the fitted curve at half-maximal effect). A digest of the protocol:
as §1

Assay [9] can be described thus: Quantitative High-Throughput drug screen in 47 multiple myeloma cell lines against the NCATS MIPE library collection: Karpas25_ECACC cell viability assay (AID 1918968; also: potency is read from the fitted curve at half-maximal effect; nearly all actives have a fitted effect of over 35% in size). To be noted: Karpas25 myeloma viability, CellTiter-Glo ATP, 48 h. In outline: as §1
In general terms: In ATP-based viability assays light output follows the ATP content of the culture.

The nature of assay [10]: Quantitative High-Throughput drug screen in 47 multiple myeloma cell lines against the NCATS MIPE library collection: KMS27_JCRB cell viability assay (AID 1918970). A digest of the protocol: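 Luminescent ATP read-out (CellTiter-Glo, 5 min at room temperature) after 48 h compound exposure of 500 KMS27_JCRB cells per well; DMSO wells define full viability and media-only wells zero.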

Assay [11] in a line: Quantitative High-Throughput drug screen in 47 multiple myeloma cell lines against the NCATS MIPE library collection: KMS12BM_JCRB cell viability assay (AID 1918971). Also: nearly all actives have a fitted effect of over 35% in size. Also: potency is read from the fitted curve at half-maximal effect. In outline: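 Viability readout: CellTiter-Glo luminescence following 5 min room-temperature incubation with reagent. Prior exposure: 48 h, 37C, humidified 5% CO2, 500 cells per well.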
The test system of assay [12] is Nanoluciferase (engineered Oplophorus gracilirostris luciferase). Nature of the assay: Primary Nanoluciferase (NLuc) qHTS assay for identification of artifact compounds. (AID 1845222). Also: series mostly up to about 54 µM. In outline: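 Luminescence read-out of secreted NLuc in S16 cell conditioned medium (1:55); compounds tested with 15 min RT preincubation, then Nano-Glo substrate 1:100, 5 min. % inhibition vs no-enzyme and DMSO controls, 4-parameter Hill fit.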
On the technique in general: In qHTS, concentration-response curves come from the screen itself.

Assay [13] can be described thus: Primary redox qHTS assay for identification of artifact compounds. (AID 1845223). In outline:
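Redox-cycling detection via DTT (250 uM final) oxidation coupled to Amplex Red (25 uM)/HRP (250 mU/mL) in HBSS. 15 min preincubation plus 30 min after DTT, room temperature. Ex/Em 525/598 nm; 4-parameter Hill fit against DMSO and 10 uM DA3003.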

Assay [14] is described as follows: Quantitative High-Throughput drug screen in 47 multiple myeloma cell lines against the NCATS MIPE library collection: AMO1_DSMZ cell viability assay (AID 1918927). A digest of the protocol: as §1
Assay [15] is described as follows: Quantitative High-Throughput drug screen in 47 multiple myeloma cell lines against the NCATS MIPE library collection: ARD_JJKsccE7 cell viability assay (AID 1918929; also: potency is read from the fitted curve at half-maximal effect). In outline: as §1
Assay [16] can be described thus: Quantitative High-Throughput drug screen in 47 multiple myeloma cell lines against the NCATS MIPE library collection: Karpas417_ECACC cell viability assay (AID 1918961). Also: potency is read from the fitted curve at half-maximal effect. The conditions noted are these: Karpas417 myeloma viability, CellTiter-Glo ATP luminescence, 48 h. In outline:
(§3)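 Luminescent ATP measurement with CellTiter-Glo gives viability, scaled between DMSO-only wells (100%) and media-only wells (0%). Cells, 500 per well, faced library compounds for 48 hours at 37C.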

The nature of assay [17]: Quantitative High-Throughput drug screen in 47 multiple myeloma cell lines against the NCATS MIPE library collection: KHM11_PLB cell viability assay (AID 1918962). To be noted: KHM11 myeloma cell viability, CellTiter-Glo ATP luminescence, 48 h. In outline:
as §1

A short description of assay [18]: Quantitative High-Throughput drug screen in 47 multiple myeloma cell lines against the NCATS MIPE library collection: JIM1_ECACC cell viability assay (AID 1918964; also: potency is read from the fitted curve at half-maximal effect). In outline:
as §1

A short description of assay [19]: Quantitative High-Throughput drug screen in 47 multiple myeloma cell lines against the NCATS MIPE library collection: INA6_PLB cell viability assay (AID 1918965; also: potency is read from the fitted curve at half-maximal effect; nearly all actives have a fitted effect of over 55% in size). The conditions noted are these: INA6 myeloma viability, CellTiter-Glo ATP luminescence, 48 h. A digest of the protocol:
as §3

Assay [20] can be described thus: Quantitative High-Throughput drug screen in 47 multiple myeloma cell lines against the NCATS MIPE library collection: JJN3_DSMZ cell viability assay (AID 1918966; also: potency is read from the fitted curve at half-maximal effect; nearly all actives have a fitted effect of over 50% in size). A digest of the protocol:
as §1

As for `COC(=O)C1=CCCN(C)C1`, the Potency entry in [1], in assay [2], in assay [3], in [4], in assay [5] and in assay [6] was “inactive” each time. The Potency result in assay [7], in [8] and in assay [11] was “inactive” throughout. Moreover, the figures for the Potency in assay [9] and in assay [10] were 5900 nM (active) and 3 nM (active), respectively.
On to `O=C(N[C@@H]1N=C(c2ccccc2F)c2cccc3c2N(CC3)C1=O)c1cc2ccccc2[nH]1`, for which the outcome in assay [12] and in assay [13] was inactive.
On to `CCCCC1C(=O)NC(=O)N(C2CCCCC2)C1=O` (configuration not stated), for which the call in [12] and in assay [13] was inactive.
Consider `C[C@]12CC[C@H](O)CC1=CC[C@@H]1[C@@H]2CC[C@]2(C)C(=O)CC[C@@H]12`, for which the outcome in [12] and in assay [13] was inactive.
Take `CCCOC(=O)Cc1ccc(OCC(=O)N(CC)CC)c(OC)c1`: the outcome in assay [12] and in [13] was inactive.
For the compound `CCOC(=O)NC(C)(C)Cc1ccc(Cl)cc1`, the result in assay [12] and in assay [13] was inactive.
Consider `Cc1nnc2n1-c1sc(CCc3ccc(CC(C)C)cc3)cc1C(c1ccccc1Cl)=NC2C` (configuration not stated), for which the outcome in [12] and in assay [13] was inactive.
With `O=C(O)CCCCCCNC1c2ccccc2CCc2ccccc21`, the call in assay [12] and in assay [13] was inactive.
Consider `CCCC[N+]1(C)[C@@H]2CC(OC(=O)[C@H](CO)c3ccccc3)C[C@H]1[C@@H]1O[C@@H]12` (some centres not stated), for which the compound was classed as inactive in assay [12] and in assay [13].
For `CCOC(=O)c1ncn2c1CN(C)C(=O)c1c(I)cccc1-2`, the call in [12] and in assay [13] was inactive.
Regarding `C[C@@H]1C[C@@H]([C@H](O)CC2CC(=O)NC(=O)C2)C(=O)[C@@H](C)C1`, the Potency in assay [1] is 743 nM (active); in assay [2], 743 nM (active); in assay [3], 3320 nM (active); in assay [14], 469 nM (active); in assay [4], 52.6 nM (active); in assay [15], 166 nM (active). Also, the Potency was 662 nM (active) in assay [5]; 209 nM (active) in assay [6]; 469 nM (active) in [16]; 372 nM (active) in assay [17]; 418 nM (active) in [7]; 148 nM (active) in assay [18]. In addition, the Potency was 118 nM (active) in [19]; 187 nM (active) in assay [20]; 1050 nM (active) in assay [8]; 1050 nM (active) in [9]; 1050 nM (active) in assay [10]; 209 nM (active) in assay [11].
